From PubChem BioAssay
VP16 counter: counter-screen for ROR gamma inhibitors: Gal4-VP16 reporter. Drosophila S2 Gal4-VP16 UAS-luciferase, luminescence, 20 h. 310,000 compounds, 3.5% hits. Potency, µM (doses to about 53.6 µM), for the others: at the top dose activity, negative = inhibition, actives largely listed as inhibitors. AID 2546;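 further: Gal4-VP16 expression switched on by copper sulfate through the metallothionein promoter; on the % scale 0 is the no-effect control and ±100 the full control effect; nearly all actives have a fitted effect of over 50% in size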
PINK1 modulator: modulators of PINK1 expression. PINK1 immunofluorescence, high-content cytometry, 24 h. Potency, µM (highest dose often 76.6 µM), for the others: at the highest dose activation (PINK1 increase), actives largely listed as activators. 410,000 compounds, 0.2% hits; active means well fitted activation curve with a large enough effect; inconclusive means small, poorly fitted or top-dose-only effect; cell line not stated here; further: % of control where 0% means no effect; nearly all actives have a fitted effect of over 65% in size
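Measures PINK1 amount and localization on or inside mitochondria by immunofluorescence. Stable cells get compounds at 5 concentrations for 24 hours before fixation and staining; CCCP controls included.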
Epigenetic reg: epigenetic control regulation, reporter derepression; murine LDR cells, GFP reporter derepression, 30 h; AID 1865; Potency, µM (titrated, usually from 53.9 µM), for the others: top-dose GFP activation, hits mostly activators; 280,000 compounds, 0.2% hits; further: % of control where 0% means no effect; nearly all actives have a fitted effect of over 60% in size
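Murine LDR cells carrying a silenced, genomically integrated CMV-driven GFP reporter were exposed to compound for 30 hours at 37 C. After PBS washes, GFP-positive cells (20–120 um objects) were counted by laser-scanning microplate cytometry.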
RORg inh: blocks mouse ROR gamma transcriptional activity; Drosophila S2 Gal4-RORgamma UAS-luciferase reporter, 20 h; Potency, µM (titrated, usually from 53.6 µM), for the others: top-dose activity change, negative = inhibition, usual class: inhibitors; 310,000 compounds, 5.4% hits; AID 2551; further: on the % scale 0 is the no-effect control and ±100 the full control effect; nearly all actives have a fitted effect of over 60% in size
Target sequence (P51450 whole entry, looked up, the tested form may be a part): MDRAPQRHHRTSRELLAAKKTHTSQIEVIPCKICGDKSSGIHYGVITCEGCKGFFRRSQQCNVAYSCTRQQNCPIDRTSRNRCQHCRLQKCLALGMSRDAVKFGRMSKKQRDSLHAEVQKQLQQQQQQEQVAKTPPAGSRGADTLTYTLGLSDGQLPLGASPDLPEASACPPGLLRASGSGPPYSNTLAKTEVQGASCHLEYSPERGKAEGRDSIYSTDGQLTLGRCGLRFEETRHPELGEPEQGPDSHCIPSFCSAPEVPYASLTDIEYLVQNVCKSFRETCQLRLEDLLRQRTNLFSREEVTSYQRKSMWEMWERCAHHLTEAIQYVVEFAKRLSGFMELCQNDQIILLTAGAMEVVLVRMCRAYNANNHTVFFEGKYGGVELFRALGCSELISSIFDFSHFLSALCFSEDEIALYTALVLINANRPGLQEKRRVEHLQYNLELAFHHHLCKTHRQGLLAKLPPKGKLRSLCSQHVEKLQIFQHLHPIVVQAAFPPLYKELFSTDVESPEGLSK
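ROR gamma transcriptional activity was tracked as Gal4-UAS luciferase output in stably transfected Drosophila Schneider cells, with compound added 1 hr before 700 uM copper sulfate induction and a 20 hr ambient-temperature incubation.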
ClpP mod: qHTS Assay for Activators of ClpP. ATP-dependent Clp protease proteolytic subunit (Bacillus subtilis (strain 168)), P80244. purified B. subtilis ClpP, FRET peptide cleavage, 20 min. Potency, µM (top dose mostly 57.5 µM), inactives show at the top dose activity change, negative = active. 340,000 compounds, 1.9% hits. AID 651965, 2013; active means well fitted falling curve with a large enough effect; inconclusive means small, poorly fitted or top-dose-only effect; inactive means no such curve, though single readings can be large or run the other way; further: the source files actives as falling curves though it sought activators and does not explain the sign; nearly all actives have a fitted effect of over 65% in size
Target sequence (P80244 whole entry, looked up): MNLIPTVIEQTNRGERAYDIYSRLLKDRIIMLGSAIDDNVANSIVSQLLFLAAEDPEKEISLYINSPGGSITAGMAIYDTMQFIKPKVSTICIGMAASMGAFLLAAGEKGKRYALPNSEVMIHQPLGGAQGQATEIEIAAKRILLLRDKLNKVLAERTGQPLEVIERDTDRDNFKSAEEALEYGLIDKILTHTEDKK
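Buffer: 100 mM Tris/HCl pH8, 100 mM KCl, 0.05% low protease BSA, 2.5% glycerol, 0.01% Tween-20. ClpP 10 microg/mL final; 20 min RT; delta FRET normalized to ADEP and DMSO controls.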
Sfp inh: Sfp phosphopantetheinyl transferase inhibition | Biochemical Sfp PPTase activity, qHTS | AID 1490 | 310,000 compounds, 3.5% hits | Potency, µM, for the others: largest response in the series, negative = inhibition, hits mostly inhibitors;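 further: the enzyme is Sfp with the accession as filed and its product quenches rhodamine fluorescence; 0% = enzyme reaction without inhibitor and -100% = no enzyme wells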
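Buffer: 50 mM Hepes-Na pH 7.6, 10 mM MgCl2, 0.01% Nonidet P-40, 0.01% BSA. Enzyme 15 nM, pre-exposed to compound 15 min; substrates then added and fluorescence change tracked over 30 min.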
* = called active by the depositor; ? = inconclusive; . = no result given; ! = not confirmed by another sample; [ ] = dose if it differs, or a comment. Most compounds without a hit are left out; they make up all but 8.1% or so of the library. Unless noted, the call rests on the fitted dose curve; in most records, active means well fitted curve in the direction sought with a large enough effect; inconclusive means small, poorly fitted or top-dose-only effect, or another doubt; inactive means no such curve, though single readings can be large; an effect the other way counts as inactive or inconclusive. Potency means the concentration at half of the fitted maximal effect.

SMILES	VP16 counter	PINK1 modulator	Epigenetic reg	RORg inh	ClpP mod	Sfp inh
COc1ccc(-n2c(C)cc(/C=C3\C(=O)NN(c4ccccc4)C3=O)c2C)cc1	-20%	-3%	-2%	-39%	-2%	1%
COc1cccc(NC(=O)CCc2c(C)nc3c4cccnc4nn3c2C)c1	.	3%	7%	.	5%	.
Cc1c(/C=N\NC(=O)c2cccc(F)c2)cnn1C	16%	1%	0%	-1%	-3%	11%
O=C(c1c[nH]c2ccc(S(=O)(=O)N3CCOCC3)cc2c1=O)N1CCCC1	3%	2%	1%	-4%	7.9µM*	14%
CCc1ccc(-c2cc(C(=O)N/N=C/c3ccco3)[nH]n2)cc1	2%[10 µM]	2%	1%	20µM*	.	27%
CC1=CCC2C(=O)N(Cc3ccccc3)C(=O)C2C1 (stereo unspecified)	-2%	2%	0%	-36%	0%	-13%
CC(C)CC(=O)Nc1nnc(S(=O)(=O)N(C)Cc2ccc(Cl)cc2)s1	.	-1%	1%	.	1%	.
COC(=O)c1cc(OC)c(OC)cc1NC(=S)Nc1cc(Cl)ccc1OC	1.4µM*	4%	1%	1.3µM*	-7%	14%
CCCCn1c(=N)n(CC(=O)c2ccc([N+](=O)[O-])cc2)c2ccccc21	-17%	.	-6%	1.3µM*	.	56µM*
CCN(CC)c1ccc(NC(=O)/C=C\c2ccccc2Cl)cc1	-6%[0.365 µM]	.	8%	35%	-1%	-4%
Cc1oc2c(CN3CCOCC3)c(O)ccc2c(=O)c1-c1ccccc1	-1%	.	0%	-16%	28µM*	17%
CC(NC(=O)c1ccc(F)cc1)c1nc2ccccc2[nH]1 (stereo unspecified)	.	1%	5%	.	2%	.
O=C(COc1ccccc1)Nc1nnc(-c2ccco2)o1	?	2%	6%	16µM*	-2%	-18%
CCc1ccc2nc(SCC(=O)N3CC(=O)Nc4ccccc43)c(C#N)cc2c1	1%	1%	18µM*	9%	0%	-8%
O=c1c2c(nc3c(-c4cccc(Br)c4)c[nH]n13)CCCC2	3.2µM*	-2%	-1%	2.5µM*	-7%	15%
S=c1[nH]nc(CCc2nc3ccccc3[nH]2)n1-c1cccc(Cl)c1	-5%	-1%	5%	-9%	.	50µM*
O=C1CC(c2ccc(Cl)cc2)Sc2nc(-c3ccc(F)cc3)nn21 (stereo unspecified)	.	1%	2%	.	0%	.
CCC(=O)NC1=C(Nc2ccc(N)cc2)C(=O)c2ccccc2C1=O	?	0%	.	13µM*	?	-1%
CC(=O)c1ccc(C(=O)N(Cc2cccnc2)c2nc3c(Cl)cccc3s2)cc1	.	5%	1%	.	-11%	.
CCN1C(=O)/C(=C/c2ccc(C)o2)N(C)C1=S	13µM*	-1%	?	?	4%	6.3µM*
COC(=O)CSC1=C(C#N)C(c2cccc(OC)c2)CC(=O)N1 (stereo unspecified)	3%	11%	1%	-26%	1%	2%
O=C(Nc1nc2ccccc2s1)c1cc(-c2ccccc2)nn1-c1ccccc1	?	1%	-1%	10µM*	28µM*	?
Cc1ccnc2c(N)cccc12	.	.	.	.	0%	.
Cc1cccc([C@H]2[C@@H]3C=CCC[C@@]3(C)C(=O)N2Cc2ccccc2)c1	21%	.	6%	43%	.	8%
COc1ccc(N2CCN(C(=O)c3cn(C)c(=O)c4c3c3ccccc3n4C)CC2)cc1	14%	-2%[38.3 µM]	0%	28%	-23%	-15%
SMILES	VP16 counter	PINK1 modulator	Epigenetic reg	RORg inh	ClpP mod	Sfp inh
C[C@H]1[C@H](C)CC[C@]2(C=O)CC[C@]3(C)C(=CC[C@@H]4[C@@]5(C)C[C@@H](O)[C@H](O)[C@@](C)(CO)[C@@H]5CC[C@]43C)[C@H]12	?	.	.	-43%	.	43%
COc1ccc(-c2cc(C3CC3)nc3sc(C#N)c(N)c23)cc1	-1%[0.365 µM]	-1%	-3%	-20%	?	-24%
Cc1sc2nc(C(C)C)nc(SCC(=O)N3c4ccccc4CC3C)c2c1C (stereo unspecified)	18µM*	6%	1%	8.9µM*	-2%	-12%
Cc1cc(NS(=O)(=O)c2ccc(NC(=S)NC(=O)/C=C/c3ccccc3)cc2)no1	0%	1%	.	?	.	16%
N#Cc1nc(-c2ccccc2F)oc1N1CCN(C(=O)c2ccco2)CC1	-5%	0%	.	7%	31%	1%
CNc1nc(Cl)nc2c1ncn2CC(COC(=O)C(C)(C)C)COC(=O)C(C)(C)C	-11%	.	.	4%	.	17%
COc1ccc(-n2ncc3c(NCC(C)C)ncnc32)cc1	-1%	-1%	0%	40%	32µM*	8%
COc1ccc(NC(=O)c2oc3c(c2C)-c2nn(Cc4c(F)cccc4Cl)cc2CC3)c(OC)c1	.	5%	20%	.	-16%	.
OCC1CCCN(c2nc(CN3CCCCC3)nc3scc(-c4ccccc4)c23)C1 (stereo unspecified)	0%	1%	1%	-25%	0%	9%
COc1ccc(-c2ocnc2C(=O)Nc2ccccc2N2CCCCC2)cc1	-2%	8%	-1%	9%	32µM*	-2%
NC(=O)/C(=C/c1ccco1)NC(=O)c1ccc(Br)o1	.	-1%	.	.	-7%	.
O=C(N/N=C/C=C/c1ccco1)c1ccncc1	?	1%	3%	10µM*	.	56µM*
Cc1ccc(/C=C2/NC(=O)N(Cc3ccccc3F)C2=O)o1	?	14%	?	?	1%	14µM*
CCNc1ncc2nc(-c3cccs3)c(=O)n(-c3ccccc3)c2n1	-17%	?	.	-25%	.	17%
O=c1cc(-c2ccccc2)n2c(SCc3cccc([N+](=O)[O-])c3)nnc2[nH]1	.	-7%	?	.	1%	.
COc1cc(C2C(=O)N(C3CCCCC3)CC(=O)N2CCc2ccccc2)ccc1OC(C)C (stereo unspecified)	.	2%	-1%	.	2%	.
Cn1c(O)c(N=Nc2ccccc2)c2ccccc21	3%	4%	.	-13%	.	50µM*
Cc1cccnc1CN1CCN(Cc2nc(Cc3cccc(F)c3)no2)CC1	-3%	-1%	1%	13µM*	-2%	13%
COc1ccc(CCNC(=O)Cn2c(=O)nc(-c3ccccc3F)c3cc(Cl)ccc32)cc1OC	.	1%	-9%	.	-4%	.
N#Cc1nc(-c2ccccc2Cl)oc1N1CCN(C(=O)c2ccco2)CC1	19%	1%	.	25%	3%	9%
Cc1ccc(Cn2c(-c3ccccc3)nc3ccccc32)cc1	.	4%	-2%	.	-20%	.
O=C(N/N=C/c1cn(-c2cccs2)nc1-c1ccccc1)c1ccccc1O	?	28µM*	-3%	0.028µM*	?	23%
